Laboratory results from PubChem BioAssay (NCATS).
Records with an inconclusive call do not appear. Unmarked numbers belong to inactive results. Calls of active or inactive are those of the source. The call rests on the fitted dose curve; in most records, active means well fitted inhibition curve with a large enough effect; inconclusive means small, poorly fitted or top-dose-only effect; inactive means flat fitted curve, though single readings scatter.

Biological target: Dual specificity protein kinase CLK4 (Homo sapiens) (UniProt Q9HAZ1)
Experiment: qHTS Assay for Inhibitors of CDC-like Kinase 4 (Kinase-Glo Assay) (AID 1770); further: nearly all actives have a fitted effect of over 65% in size
Details: recombinant Clk4, Kinase-Glo ATP depletion luminescence; series mostly up to 66.7 µM; activity, negative = inhibition: at the top concentration
Description: NIH Molecular Libraries Probe Production Centers Network [MLPCN] NIH Chemical Genomics Center [NCGC] MLPCN Grant: 1R03MH084827-01 Assay Submitter (PI): Tom Misteli NCGC Assay Overview: Clk4 (Invitrogen, cat# PV3839) was assayed using ATP and the RS repeat peptide (AnaSpec cat # 61722) as substrates. Following the Clk4 reaction, the remaining ATP levels were detected using Promega Kinase-Glo technology wherein the remaining ATP from the kinase reaction is detected using Ultra-Glo luciferase and D-luciferin which generates a bioluminescence signal from the ATP. The positive control for the assay was TG003 (Sigma-Aldrich, cat# 300801-52-9) which has been described as an inhibitor of Clk 4[1].
NCGC Assay Protocol Summary: Two uL/well of substrate-buffer solution (100 uM RS peptide, 1 uM ATP, 25 mM Tris pH7.5, 10 mM MgCl2, 0.5 mM EGTA, 2.5 mM DTT, 0.01% Triton X-100 final concentration) was dispensed into 1536-well, assay plates (Greiner, solid white medium-binding plates) with Aurora Discovery BioRAPTR Flying Reagent Dispenser (FRD; Beckton-Dickenson). Using a Kalypsys pin tool equipped with a 1536-pin tool, 23 nL of compound solution was transferred to the assay plate. One uL/ well Clk4-buffer solution (25 nM Clk4, 25 mM Tris pH 7.5, 10 mM MgCl2, 0.5 mM EGTA, 2.5 mM DTT, 0.01% Triton X-100, final concentrations) was then added using the FRD yielding a total kinase reaction volume of 3 uL/ well. After 4.5 hours of room temperature incubation, 3 uL Kinase-Glo reagent was added for a final assay volume of 6 uL/ well. Luminescence was detected with the ViewLux plate reader (Perkin Elmer, Waltham, MA) after 5 min incubation using a 5 second exposure time and 2x binning.
On the % scale 0 is the no-effect control and ±100 the full control effect; potency means the concentration at half of the fitted maximal effect.

Dual specificity protein kinase CLK4 (Homo sapiens), sequence (Q9HAZ1 whole entry, looked up): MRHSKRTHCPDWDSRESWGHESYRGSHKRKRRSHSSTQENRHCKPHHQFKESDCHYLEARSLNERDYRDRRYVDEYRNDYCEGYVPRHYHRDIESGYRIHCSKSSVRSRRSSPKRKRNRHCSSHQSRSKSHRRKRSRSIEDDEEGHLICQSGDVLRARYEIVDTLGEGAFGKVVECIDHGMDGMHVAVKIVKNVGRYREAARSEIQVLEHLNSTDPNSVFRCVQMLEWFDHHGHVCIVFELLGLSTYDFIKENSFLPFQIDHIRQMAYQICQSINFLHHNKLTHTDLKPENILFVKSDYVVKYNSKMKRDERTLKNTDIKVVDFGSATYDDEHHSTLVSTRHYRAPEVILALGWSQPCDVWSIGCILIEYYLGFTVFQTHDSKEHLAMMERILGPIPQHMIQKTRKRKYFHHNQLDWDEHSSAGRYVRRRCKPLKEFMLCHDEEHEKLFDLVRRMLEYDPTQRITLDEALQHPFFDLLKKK

Row | SMILES | activity, negative = inhibition | Potency
1 | COc1ccc2[nH]cc(CCNc3ccnc(-c4ccccc4C(F)(F)F)n3)c2c1 | -27.8% | 
2 | COc1cccc(-c2cc(NCc3cccnc3)ncn2)c1 |  | 14.1 µM (active)
3 | O=c1c(-c2ccc(Cl)cc2)nc2cnc(N3CCOCC3)nc2n1CCc1ccccc1 | -4.14% | 
4 | COc1cccc(Nc2ncc3nc(C)c(=O)n(-c4ccccc4)c3n2)c1 |  | 10 µM (active)
5 | COc1ccccc1CNc1ncncc1-c1cccc(NS(C)(=O)=O)c1 | -24.4% | 
6 | COc1ccc(-c2nc3cnc(OCc4ccccc4)nc3n(CCC#N)c2=O)cc1 | -3.99% | 
7 | CN1CCN(c2ncc3nc(-c4cccc(C#N)c4)c(=O)n(CCC#N)c3n2)CC1 | -18.9% | 
8 | COc1cccc(Nc2ncc3ncc(=O)n(C[C@H]4CCCO4)c3n2)c1 |  | 1.41 µM (active)
9 | COc1cccc(Cn2c(=O)c(-c3cccc(C#N)c3)nc3cnc(N4CCOCC4)nc32)c1 | -1.78% | 
10 | COc1cccc(-c2cc(NCc3cnc(C)cn3)ncn2)c1 |  | 17.8 µM (active)
11 | FC(F)(F)c1ccccc1-c1ccc2ncnc(NCCN3CCOCC3)c2c1 | -26.5% | 
12 | CN1CCN(c2ncc3nc(-c4ccccc4)c(=O)n(C)c3n2)CC1 | -2.76% | 
13 | CC(=O)NCCNc1nc(-c2ccccc2C)nc2ccccc12 |  | 22.4 µM (active)
14 | Cc1noc(C)c1-c1nccc(N(C)Cc2ccco2)n1 | -10.2% | 
15 | N#CCCn1c(=O)c(-c2ccc(F)cc2)nc2cnc(OCc3ccccc3)nc21 | 1.38% | 
16 | COc1ccc(-c2nc3cnc(N(C)C)nc3n(C[C@H]3CCCO3)c2=O)cc1 | -4.82% | 
17 | Cc1noc(C)c1-c1cncnc1N1CCN(C)CC1 | 1.75% | 
18 | Cn1cc(-c2nc3cnc(N4CCOCC4)nc3n(CCC#N)c2=O)c2ccccc21 | -6.7% | 
19 | O=c1c(-c2ccc(Cl)cc2)nc2cnc(Nc3ccccc3)nc2n1C1CC1 | -7.41% | 
20 | CNc1ncncc1-c1ccccc1C(F)(F)F | 2.43% | 

Row | SMILES | activity, negative = inhibition | Potency
21 | COc1ncc2nc(CCc3ccccc3)c(=O)n(CCc3ccccc3)c2n1 | 1.73% | 
22 | COc1cccc(Cn2c(=O)c(-c3ccc(F)cc3)nc3cncnc32)c1 | -0.132% | 
23 | COCCn1c(=O)c(CCc2ccccc2)nc2cnc(Oc3ccc(OC)cc3)nc21 | -2.35% | 
24 | CN(Cc1ccco1)c1cc(-c2ccccc2C(F)(F)F)ncn1 | -4.91% | 
25 | COc1ccc(CNc2nc(-c3c(C)noc3C)nc3ccccc23)c(OC)c1 | -15.6% | 
26 | COc1ccc(CNc2ncncc2-c2ccc(C(=O)N(C)C)cc2)c(OC)c1 | -17.9% | 
27 | COc1ccc(Oc2ncc3nc(-c4ccc(F)cc4)c(=O)n(Cc4cccs4)c3n2)cc1 | 3.87% | 
28 | CN1CCN(c2cc(-c3ccccc3Cl)ncn2)CC1 | -9.48% | 
29 | COc1ccc2[nH]cc(CCNc3ccnc(-c4ccc(N(C)C)cc4)n3)c2c1 |  | 15.8 µM (active)
30 | CN1CCN(c2ncc3nc(CCc4ccccc4)c(=O)n(C)c3n2)CC1 | 3% | 
31 | COc1cccc(-c2cncnc2Nc2ccccc2)c1 | -25.2% | 
32 | CN1CCN(c2ncc3ncc(=O)n(CCc4ccccc4)c3n2)CC1 |  | 25.1 µM (active)
33 | COc1ccccc1CNc1ccnc(-c2ccccc2Cl)n1 | -6.1% | 
34 | O=c1c(-c2cccs2)nc2cnc(Nc3ccccc3)nc2n1C[C@H]1CCCO1 | -18.1% | 
35 | Cc1cnc(CNc2cc(-c3ccccc3C(F)(F)F)ncn2)cn1 | -28.3% | 
36 | COc1ncc2ncc(=O)n(CCc3ccccc3)c2n1 |  | 14.1 µM (active)
37 | CN(Cc1ccco1)c1ccnc(-c2cccc(C#N)c2)n1 |  | 14.1 µM (active)
38 | Cn1cc(-c2nc3cncnc3n(Cc3ccccc3Cl)c2=O)c2ccccc21 | -4.68% | 
39 | COc1ccccc1-c1cc(-n2ccnc2)ncn1 |  | 6.31 µM (active)
40 | COc1cccc(Cn2c(=O)c(-c3ccc(Cl)cc3)nc3cnc(OC)nc32)c1 | 2.46% | 
